In PubChem BioAssay AID743360 (Molecular Libraries Program, Specialized Chemistry Center, …, 2014) one finds CRC/CRC0 ratio data, which are given here for 17 compounds.

Active and inactive are the calls of the source.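 How the source made its calls: active means calcium retention capacity relative to untreated control above about 1.1 ratio (limit read from the data); inactive means the rest.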 Where only a bound is given, the exact number is not on record here.

This test can be described thus: mitochondrial Ca2+ retention capacity increase – biochemical, dry powder samples, uHTS hits, Calcium Green-5N, dose response (AID 743360). The settings on record: isolated mitochondria, Ca retention capacity.
In the case of `COc1ccc(Cl)cc1C(=O)Nc1ccc(N2CCN(C)CC2)cc1`, the CRC/CRC0 ratio at 12.5 uM (higher = more inhibition) was 1.2 (active).
For `COc1ccc(Cl)c(C(=O)Nc2ccc(CN3CCCCC3)cc2)c1`, the CRC/CRC0 ratio at 12.5 uM (higher = more inhibition) was > 1 (inactive).
Take `O=C(Nc1cc(Cl)ccc1F)c1cc(-c2cccc(O)c2)on1`: the CRC/CRC0 ratio at 12.5 uM (higher = more inhibition) was 6.53 (active).
Consider `CN1CCN(c2ccc(NC(=O)c3cccc(OCc4ccccc4)c3)cc2)CC1`, for which the CRC/CRC0 ratio at 12.5 uM (higher = more inhibition) was 1.52 (active).
The result for `CN1CCN(Cc2ccc(NS(=O)(=O)c3cccc(Cl)c3)cc2)CC1` reads 1.01 (inactive); that for `O=C(Nc1ccc(Cl)cc1)c1cc(-c2cccc(O)c2)on1`, 3.44 (active); that for `O=C(Nc1ccc(N2CCCCC2)cc1)c1cccc(OCc2ccccc2)c1`, 1.01 (inactive).
For `O=C(Nc1ccc(CCN2CCCCC2)cc1)c1cccc(OCc2ccccc2)c1`, the CRC/CRC0 ratio at 12.5 uM (higher = more inhibition) was 3.04 (active).
With `O=C(Nc1ccc(CN2CCCCC2)cc1)c1cccc(OCc2ccccc2)c1`, the CRC/CRC0 ratio at 12.5 uM (higher = more inhibition) is 3.54 (active).
Turning to `O=C(Nc1ccc(Br)cc1)c1cc(C2CC2)on1`, the CRC/CRC0 ratio at 12.5 uM (higher = more inhibition) is 1.06 (inactive).
On to `COc1ccc(Cl)cc1C(=O)Nc1ccc(CN2CCN(C)CC2)cc1`, for which the CRC/CRC0 ratio at 12.5 uM (higher = more inhibition) is 1.24 (active).
In the case of `O=S(=O)(Nc1ccc(CN2CCCCC2)cc1)c1cc(Cl)cc(Cl)c1`, the CRC/CRC0 ratio at 12.5 uM (higher = more inhibition) was 1.07 (inactive).
Regarding `Cc1cc(NC(=O)c2ccc(-n3cnnc3)cc2)no1`, the CRC/CRC0 ratio at 12.5 uM (higher = more inhibition) was > 1 (inactive).
For `O=C(Nc1cccc(Cl)c1)c1cc(-c2ccccc2)on1`, the CRC/CRC0 ratio at 12.5 uM (higher = more inhibition) is > 1 (inactive).
Regarding `CN1CCN(Cc2ccc(NC(=O)c3cccc(OCc4ccccc4)c3)cc2)CC1`, the CRC/CRC0 ratio at 12.5 uM (higher = more inhibition) was 2.26 (active).
The result for `CCN(CC)c1ccc(NC(=O)c2ccc(OC)c(Cl)c2)cc1` reads 0.976 (inactive); that for `COc1ccc(Cl)c(C(=O)Nc2ccc(CN3CCN(C(=O)OC(C)(C)C)CC3)cc2)c1`, 1.37 (active).
